Results filed as inconclusive are left out. A call without a number means that no potency is given here. The source made the active and inactive calls. Calls follow the shape of the dose curve; as a rule, active = well fitted cell-killing curve with a large enough effect; inconclusive = small, poorly fitted or top-dose-only effect; inactive = no such curve, though single readings can be large or run the other way.
Experiment: qHTS of pediatric cancer cell lines to identify multiple opportunities for drug repurposing: Confirmatory screen for U-2 OS cells (AID 1347122); also: nearly all actives have a fitted effect of over 65% in size
Details: U-2 OS osteosarcoma cell viability; series mostly up to 45.9 µM
Text: Drug repurposing or repositioning has been offered as a strategy for drug development in oncology programs. This approach has special potential for childhood cancers and other rare or orphan diseases, where the expected return on new drug development has been a disincentive to pharmaceuticals.
In this project we exploit the poly-pharmacology of drugs to discover new indications via phenotypic screening of a panel of 19 well-characterized cell lines derived from solid tumors seen in children and adolescents. The goal is to identify approved drugs with previously unrecognized anticancer properties that has the potential to reveal new mechanisms and biological processes involved in carcinogenesis or drug resistance. We employed a titration-based paradigm (quantitative high-throughput screening or qHTS), where all compounds were tested at multiple concentrations for their effect on cell viability. Concentration-response curves (CRCs) were derived directly from the primary screen, and both potency and efficacy values were used to identify compounds with robust bioactivity profiles. We screened the NIH Chemical Genomics Center (NCGC) Pharmaceutical Collection (NPC) and Mechanism Interrogation Plate (MIPE) small molecule collections of approved and investigational compounds against these cell lines; and measured metabolically active cells after 48 hours of compound treatment as a proxy for cell viability.
Assay Submitter: Nathalia J. Martinez, National Center for Advancing Translational Sciences, National Institutes of Health, Rockville, MD, USA; email: natalia.martinez@nih.gov
[1] Shen, M et al. Quantitative high-throughput phenotypic screening of pediatric cancer cell lines identifies multiple opportunities for drug repurposing. Oncotarget 2017 Dec 19;9(4):4758-4772. PMID 29435139.
The cells were obtained from University of North Carolina (UNC), Pediatric Preclinical Testing Program (PPT), and Coriell Institute (CI).
qHTS cell viability assay:
Cells were assayed in growth media at a density of 500-1,000 cells/well. Five microliters of cells were dispensed into 1,536-well, white, solid-bottom, TC-treated plates (Greiner Bio One) using a multidrop dispenser and incubated at 37 degrees C, 5% CO2, under a humidified atmosphere for 5 hours. Twenty-three nanoliters of compounds and controls (neutral control DMSO or positive control bortezomib at final concentration of 2.3 µM) were subsequently transferred by Kalypsys pintool. For primary screens, the MIPE collection was tested at 11-point dilutions (final concentrations range from 0.78 nM to 46 µM) and the NPC collection at 8-point dilutions (final concentrations range from 0.59 nM to 46 µM). Compounds tested in follow-up screens were assayed at 11-point dilutions. Cells were incubated for 48 hours, followed by addition of 3 µL of CellTiter-Glo (Promega). After a 15 min incubation at room temperature, samples were analyzed for luminescence intensity using a ViewLux High-throughput CCD imager equipped with clear filters.
In the case of `C[C@@]12OC(=O)[C@]1([C@@H](O)[C@@H]1C=CCCC1)NC(=O)[C@H]2CCCl`, the Potency is reported as 329 nM (active).
With `O=C(Nc1ccncc1)C(=O)c1cn(Cc2ccc(Cl)cc2)c2ccccc12` the Potency was 465 nM (active).
With `COc1ccc2c(c1)CN(C)CC2c1ccc(Cl)c(Cl)c1` (stereo not given) the Potency was 20800 nM (active).
With `O=[N+]([O-])c1c(Cl)c(Cl)cc(Cl)c1Cl` the Potency was “inactive”.
In the case of `CC(C)(O)C=CC(=O)[C@](C)(O)[C@H]1[C@H](O)C[C@]2(C)[C@@H]3CC=C4[C@@H](C=C(O)C(=O)C4(C)C)[C@]3(C)C(=O)C[C@@]12C`, the Potency is reported as 208 nM (active).
In the case of `Cc1ccccc1-n1c(Cn2ncc3c(N)ncnc32)nc2cccc(C)c2c1=O`, the Potency is reported as “inactive”.
For `O=C(O)CCCOc1ccc(Cl)cc1Cl`, the Potency was “inactive”.
With `Cc1c(N)nc([C@H](CC(N)=O)NC[C@@H](N)C(N)=O)nc1C(=O)N[C@H](C(=O)N[C@@H](C)[C@H](O)[C@@H](C)C(=O)N[C@@H](C(=O)NCCc1nc(-c2nc(C(=O)NCCC[S+](C)C)cs2)cs1)[C@@H](C)O)C(O[C@H]1O[C@H](CO)[C@H](O)[C@@H](O)[C@@H]1O[C@H]1O[C@H](CO)[C@@H](O)[C@H](OC(N)=O)[C@H]1O)c1cnc[nH]1` (stereo not given in full) the Potency was “inactive”.
With `Cc1ccccc1-n1c(Cn2cnc3c(N)ncnc32)nc2cccc(C)c2c1=O` the Potency was “inactive”.
In the case of `CCC(=O)OC1CCC2C3CCC4=CC(=O)CC[C@@]4(C)C3CC[C@]12C` (stereo not given in full), the Potency is reported as “inactive”.
With `CC(C)(C)C(O)C(Oc1ccc(Cl)cc1)n1cncn1` (stereo not given) the Potency was “inactive”.
In the case of `CC(=Cc1csc(C)n1)[C@@H]1C[C@H]2O[C@]2(C)CCC[C@H](C)[C@@H](O)[C@@H](C)C(=O)C(C)(C)[C@@H](O)CC(=O)O1`, the Potency is reported as 26.1 nM (active).
With `CC[C@@]1(O)C(=O)OCc2c1cc1n(c2=O)Cc2cc3ccccc3nc2-1` the Potency was 1040 nM (active).
In the case of `COc1ccc(C(=O)c2c(C)n(CCN3CCOCC3)c3cc(I)ccc23)cc1`, the Potency is reported as 16500 nM (active).
For `CC[C@@H]1[C@@H](C)O[C@@](O)([C@@H](C)[C@H](O)[C@H](C)[C@H]2OC(=O)C=CC=C[C@@H](C)[C@@H]([C@@H](C)[C@@H](O)[C@H](C)[C@@]3(O)C[C@H](O[C@H]4C[C@H](O)[C@H](O)[C@H](C)O4)[C@H](CC)[C@@H](C)O3)OC(=O)C=CC=C[C@@H]2C)C[C@H]1O[C@H]1C[C@H](O)[C@H](O)[C@H](C)O1`, the Potency was “inactive”.
In the case of `CC1=C(O)C(=O)C=C2C1=CC=C1[C@@]2(C)CC[C@@]2(C)[C@@H]3C[C@](C)(C(=O)O)CC[C@]3(C)CC[C@]12C`, the Potency is reported as 928 nM (active).
For `COC1=CC(C)=C[C@@H](C)[C@@H](O)[C@@H](C)CC(C)=CC=C[C@H](OC)[C@H]([C@@H](C)[C@@H](O)[C@H](C)[C@@]2(O)C[C@@H](O)[C@H](C)[C@@H](C(C)C)O2)OC1=O`, the Potency was “inactive”.
For `CC(C)[C@]12O[C@@H]1[C@@H]1O[C@]13[C@]1(O[C@H]1C[C@@H]1C4=C(CC[C@@]13C)C(=O)OC4)[C@H]2O`, the Potency was 73.7 nM (active).
With `C[C@H]1CCCC=CC2C[C@H](O)C[C@@H]2[C@H](O)C=CC(=O)O1` (stereo not given in full) the Potency was 208 nM (active).
For `Cc1c(C(=O)Nc2cccc(C(F)(F)F)c2)cc(-c2ccccc2)n1CCCN1CCOCC1`, the Potency was 24000 nM (active).
In the case of `CC[C@H]1C=CC=CC[C@@H](C)[C@H](O)[C@@](C)(O)C(=O)[C@@H](C)[C@H](O)[C@@H](C)C(=O)[C@@H](C)[C@H](O)[C@@H](C)C=CC(=O)O[C@@H]2[C@@H](C)[C@H](CC1)O[C@]1(CC[C@H](C)[C@H](C[C@@H](C)O)O1)[C@H]2C`, the Potency is reported as 4.6 nM (active).
In the case of `C[C@]12Cc3cn[nH]c3C[C@@H]1CC[C@@H]1[C@H]2CC[C@@]2(C)[C@H]1CC[C@]2(C)O`, the Potency is reported as “inactive”.
In the case of `CC=C(C)C(=O)O[C@H]1C(C)=C2[C@@H]3OC(=O)[C@@](C)(O)[C@@]3(O)[C@@H](OC(=O)CCC)C[C@](C)(OC(C)=O)[C@@H]2[C@@H]1OC(=O)CCCCCCC`, the Potency is reported as “inactive”.
With `CCCN1CCO[C@@H]2c3cc(O)ccc3OC[C@@H]21` the Potency was “inactive”.
With `O=C(O)COc1nc(Cl)c(Cl)cc1Cl` the Potency was “inactive”.
With `O=c1[nH]c2ccc(Cl)cc2c(N[C@@H]2CN3CCC2CC3)c1-c1nc2ccccc2[nH]1` the Potency was 1310 nM (active).
For `CS(=O)(=O)c1ccc(C(=O)C2C(=O)CCCC2=O)c([N+](=O)[O-])c1`, the Potency was “inactive”.
In the case of `CC(C)N[C@@H]1CCn2c(=O)[nH]c3cccc(c32)[C@@H]1O`, the Potency is reported as “inactive”.
With `C[C@@H]1O[C@@H](O[C@@H]2C=C3CC[C@@H]4[C@@H](CC[C@]5(C)[C@H](c6ccc(=O)oc6)CC[C@@]45O)[C@@]3(C)CC2)[C@H](O)[C@H](O)[C@H]1O` the Potency was 16.5 nM (active).
For `CO[C@H]1CCC(O[C@H]2C[C@H]([C@]3(C)CC[C@]4(C[C@H](O)[C@@H](C)[C@@H]([C@@H](C)C=C(C)C(=O)[C@H](C)C[C@H](C)C(=O)O)O4)O3)O[C@]3(O[C@@H]([C@H]4O[C@@](O)(CO)[C@H](C)C[C@H]4C)C[C@H]3C)[C@H]2C)O[C@H]1C` (stereo not given in full), the Potency was 5220 nM (active).
Potency is read from the fitted curve at half-maximal effect.
